Mot1-301 SUMO: SUMOylation pathway inhibition by Mot1-301 growth rescue. S. cerevisiae Mot1-301 growth rescue, ATP luminescence, 38.5C; percent above DMSO median, 100 means doubled. growth rescue, % at 18.8 µM. 320,000 compounds, 1% hits. AID 2716;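 active = every valid replicate shows activation above 250% relative to neutral control wells; inactive = the rest, any valid replicate at or below 250%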
PolyA inhibitor: blocks polyadenylation in yeast reporter cells; S. cerevisiae SKY197-pL101 polyadenylation reporter, beta-gal luminescence; efflux-impaired pdr1/pdr3 knockout yeast; score 100 = 6 SD above DMSO; activity score, % at 12 µM; 300,000 compounds, 0.02% hits; AID 1875;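 active = lowest replicate activity score at least 50, where 100 means six control SD above control mean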;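 note: yeast exposed to compound for 9 h at 30 °C; higher score means more reporter readthrough which indicates perturbed polyadenylation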
NALP1 yeast inh: inhibitors of NALP1 inflammasome in yeast; S. cerevisiae NALP1/ASC/caspase-1 growth, X-gal OD620, 72 h; inhibition, % at 10 µM; 280,000 compounds, 0.61% hits; AID 2071; in the data active = inhibition mostly above about 24%, no sharp cut-off; inactive = mostly below about 32%
NALP3 yeast inh: inhibitors of NALP3 inflammasome in yeast. Yeast reconstituted NLRP3/ASC/caspase-1, beta-gal luminescence, 24 h. inhibition, % at 10 µM. 330,000 compounds, 0.39% hits;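 active = inhibition of 50% or more; inactive = inhibition below 50%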
Numbers stand for hits; – = inactive; · = no result shown; + = active, no number; ! = a repeat was not active. This is a sample that favours compounds with a hit; in the whole collection about 1.8% have one here.

SMILES | Mot1-301 SUMO | PolyA inhibitor | NALP1 yeast inh | NALP3 yeast inh
CC1(C)C[C@H](O)[C@]2(CO)CC[C@]3(C)C(=CCC4[C@@]5(C)CC[C@H](O)C(C)(C)C5CC[C@]43C)[C@@H]2C1 (stereo partly specified) | – | · | · | –
O=c1cc(/C=C/c2cccs2)[nH]c2ccccc12 | – | – | – | –
O=C(Nc1ccc(Br)c(Cl)c1)C1CC1 | – | – | 45 | –
COc1ccc(/C=N/Nc2nc(-c3ccc(C)cc3)c(NC(C)=O)s2)cc1 | – | – | – | –
CN(C)C(=O)CSc1cnc2ccccc2n1 | – | – | 28 | –
Cc1cc(C)c2c(=O)n(CC(=O)N3CCC(N4CCCCC4)CC3)sc2n1 | – | – | – | –
CCOc1c(Br)cc(C(N)=O)cc1OC | – | – | – | –
CC(=O)c1cccc(CN2CCC(n3nccc3NC(=O)CCOc3ccccc3)CC2)c1 | – | – | 31 | –
CCCCOc1ccc(C(=O)O)cc1 | – | – | 20 | –
COC(=O)C1CCN(Cc2ccc(OCCCN3CCN(c4ccc([N+](=O)[O-])cc4)CC3)cc2)CC1 | – | – | 26 | –
O=C(NN=C1C2CC3CC(C2)CC1C3)c1cccs1 | – | – | 41 | –
Cc1nn2c(N3CCOCC3)cc(C(C)C)nc2c1-c1ccccc1 | – | – | – | –
O=C(Nc1ccc2c(c1)OCCO2)c1c[nH]c(=O)n(-c2ccc(F)c(Cl)c2)c1=O | – | – | – | –
Oc1c(CN2CCCCC2)cc(Br)c2cccnc12 | – | – | 58 | –
CC(=O)c1ccc(NC(=O)CSCCO)cc1 | – | – | – | –
Cn1c(N)c(C(=O)CSc2nnc(-c3ccccc3F)n2C2CC2)c(=O)n(C)c1=O | – | – | 34 | –
CN(C)/C=C(\C=O)c1ncc(C(F)(F)F)cc1Cl | 905 | – | – | –
C1CCC(C(CC2CCCCN2)C2CCCCC2)CC1 (stereo unspecified) | – | – | 71.3 | –
CNC(=O)[C@@]1(C)C=C[C@@H](Cc2ccccc2)N1C(=O)OC | 271 | – | – | –
COC(=O)CCC(=O)Nc1nc(-c2ccccc2)cs1 | 334 | – | · | –
NS(=O)(=O)c1ccc(Oc2ccc(S(N)(=O)=O)cc2)cc1 | – | – | – | –
CC(=O)c1ccc(NC(=O)CSc2nccn2CCc2ccccc2)cc1 | – | – | – | –
COc1cc2c(cc1OC)CN(C(=O)C1(c3ccccc3)CC1)CC2 | · | – | – | –
Cc1ccc(F)cc1S(=O)(=O)NCc1ccc(N2CCN(C)CC2)cc1 | – | – | 31.3 | –
C=CCNCCCOc1ccc(Cl)cc1Br | – | – | 46.4 | –
SMILES | Mot1-301 SUMO | PolyA inhibitor | NALP1 yeast inh | NALP3 yeast inh
CC(/C=N/NC(=O)c1cc(-c2cccnc2)nc2c1c(C)nn2-c1ccccc1)=C\c1ccccc1 | – | – | – | –
COC(=O)c1ccc(N=Cc2c(C(F)(F)F)[nH][nH]c2=O)cc1 | – | – | 27 | –
CCOC(=O)/C(=N\Nc1cccc(C(F)(F)F)c1)N1CCOCC1 | 266 | – | – | –
Cc1c(C=O)c(C=O)c(C)n1Cc1ccccc1 | · | – | 37 | –
CC(OC(=O)Cc1c[nH]c2ccccc12)C(=O)c1ccccc1 (stereo unspecified) | – | · | · | –
CC(C)(C#N)NC(=O)c1ccco1 | – | – | – | –
Cc1cc(C)cc(C(=O)Nc2ccc3[nH]c(=O)[nH]c3c2)c1 | – | – | – | –
CCN(CC)CCOc1cccc(C(C)C)c1 | – | – | – | –
CCOCCCNS(=O)(=O)c1ccc2c(c1)oc(=O)n2CC(=O)OCC | – | – | · | –
COc1cc(OC)c(C(=O)O/N=C(\N)c2ccccn2)cc1OC | 326.8 | – | – | –
O=C(NN=C1CCCC1)c1cccs1 | – | – | – | –
CCc1ccc(N(C(C)=O)C2C=CS(=O)(=O)C2)cc1 (stereo unspecified) | 531 | – | – | –
CC1=CC(=O)C=CC1(C)C(Cl)Cl (stereo unspecified) | – | – | 23 | –
CCCc1nnc(NC(=O)c2cc3ccccc3oc2=O)s1 | – | – | 40 | –
Cc1[nH]n(-c2ccccc2)c(=O)c1C(c1cccc([N+](=O)[O-])c1)c1c(C)[nH]n(-c2ccccc2)c1=O | – | – | – | –
COc1ccc(NC(=O)/C(C#N)=C\c2cc(C)n(-c3ccc(Oc4ccc([N+](=O)[O-])cn4)cc3)c2C)cc1 | – | – | – | –
Cn1nc(C(C)(C)C)c([N+](=O)[O-])c1C(=O)N1CCOCC1 | – | – | – | –
CCn1c(SCC(=O)N2CCCc3ccccc32)nc2c(c1=O)SC(C)C2 (stereo unspecified) | – | · | – | –
CCc1ccccc1N(CC(=O)OC)S(C)(=O)=O | · | – | – | –
NS(=O)(=O)c1ccc(CCNC(=O)C2CCN(S(=O)(=O)c3ccc(Br)s3)CC2)cc1 | – | – | – | –
CC(=O)c1ccc(Nc2cc(C)nc3c(C)cccc23)cc1 | – | – | 28 | –
Cn1c(-c2ccccc2)cnc1NCc1ccc(-c2ccccc2)cc1 | 383 | – | – | –
Cc1cccc(NC(=S)N/N=C/c2ccc([N+](=O)[O-])s2)c1 | – | – | – | –
O=C(COC(=O)CNC(=O)c1ccco1)NCCN1C(=O)CSC1=O | 320 | – | – | –
Nc1cc(=O)[nH]c(SCc2cccc3ccccc23)n1 | – | – | – | –
SMILES | Mot1-301 SUMO | PolyA inhibitor | NALP1 yeast inh | NALP3 yeast inh
O=C(C1COc2ccccc2O1)N1CCN(c2nc3ccc([N+](=O)[O-])cc3s2)CC1 (stereo unspecified) | 534.7 | – | · | –
OCC#CCSc1nnc(-c2ccncc2)o1 | – | – | 31.4 | –
O=C(/C(=C\c1ccccc1)c1nc2ccccc2[nH]1)c1ccc(Cl)cc1 | + | – | – | –
N#Cc1ccccc1NC(=O)Nc1ccccc1 | – | – | – | –
O=C(Nc1ccc(Br)cc1)C1CCCC1 | 333 | – | – | –
COc1cc(C)ccc1OCc1cc(C(=O)N2CCCCCCC2)no1 | – | – | – | –
Nc1ccc2c(c1)C/C(=C/c1ccco1)C2=O | – | – | 49 | –
Cc1csc(NC(=O)c2ccc(COc3ccccc3)o2)n1 | – | – | 43 | –
Cc1ccccc1CS(=O)(=O)c1nnc([C@H](CC(C)C)NC(=O)OC(C)(C)C)o1 | – | – | – | –
Cc1cc(C)c(S(=O)(=O)NCCc2ccncc2)c(C)c1 | – | – | – | –
COc1cc(CNC(C)(C)CO)cc(Br)c1OCc1ccc(Cl)cc1 | – | – | – | –
O=C(O)CCc1ccc(-c2ccccc2)n1CC(=O)O | – | – | – | –
CCC(CC)c1nnc(NC(=O)COc2ccc3c(c2)OCO3)s1 | – | – | – | –
CCOC(=O)c1c(C)n(-c2ccccc2)c2ccc(OCCN(C)C)cc12 | – | – | 44 | –
COc1ccccc1CNC(=O)CSc1ccc(-c2cccs2)nn1 | – | – | – | –
O=C(Cc1ccccc1)N/N=C/c1cccnc1 | 313 | – | – | –
O=C(O)C1C2C=CC(CC2)C1C(=O)O (stereo unspecified) | – | – | – | –
Cn1c(SCC(=O)Nc2ccccc2Cl)nnc1C1CC1 | – | – | – | –
COc1ccc(S(=O)(=O)N2CCCCC2)cc1NC(=O)CCNC(=O)c1ccc(Br)cc1 | – | – | · | –
CCCc1nnc(NC(=O)CS(=O)(=O)c2ccccc2)s1 | – | – | – | –
